The text below walks through data of PubChem BioAssay (Tox21).

Records with an inconclusive call do not appear. A number with no mark means an inactive call. The source made the active and inactive calls. The call rests on the fitted dose curve; in most records, active means well fitted cell-killing curve with a large enough effect in the repeat runs; inconclusive means weak or mixed curves, or effect the other way; inactive means flat fitted curve, though single readings scatter.
On the % scale 0 is the no-effect control and ±100 the full control effect; potency means the concentration at half of the fitted maximal effect.

A short description of this test: qHTS RealTime-Glo MT Cell Viability Assay in HEK293 cells - 16 hour (AID 1224872). Further: nearly all actives have a fitted effect of over 50% in size. On activity change, negative = cytotoxicity: top concentration of the series differs between compounds. The conditions noted are these: RealTime-Glo luminescence; series mostly up to 76.8 µM; activity change, negative = cytotoxicity: at the top concentration. The text has this: National Center for Advancing Translational Sciences [NCATS]
NIH Chemical Genomics Center [NCGC]
U.S. Environmental Protection Agency [EPA]
National Institutes of Environmental Health Sciences [NIEHS]
National Toxicology Program [NTP]
U.S. Food and Drug Administration [FDA]
Measure of cell viability is critical in the cell-base assay. Analysis of cell viability is necessary for the characterization of cell responses to cytotoxic drugs and environmental stress. A RealTime-Glo MT Cell Viability Assay to monitor cell viability in real time of continues cell culture during 40 hours of compound treatment was used to screen Tox21 10K library compounds in Hek293 cells. The RealTime-Glo MT Cell Viability Assay is a nonlytic, homogeneous, bioluminescent method to measure cell viability in real time using a simple, plate-based method. The assay involves adding NanoLuc luciferase and a cell-permeant prosubstrate to cells in culture. Viable cells reduce the proprietary prosubstrate to generate a substrate for NanoLuc luciferase. This substrate diffuses from cells into the surrounding culture medium, where it is rapidly used by the NanoLuc Enzyme to produce a luminescent signal. The signal correlates with the number of viable cells, making the assay well suited for cytotoxicity studies.
Tox21 Assay Protocol Summary:
The mixture of Hek293 cell suspension and reagents were dispensed at 600cells/6 ul/well in 1536-well tissue culture treated black solid bottom plates using a Multidrop dispenser. After the assay plates were incubated at a 37 C/5% CO2 incubator for 5 hours, 23 nL of compounds dissolved in DMSO, positive and negative controls was transferred to the assay plate by a pintool work station. The plates were incubated at 37 C for 40 hours. The luminescence intensity were measured at 0h, 8h, 16h, 24h, 32h and 40h time points using ViewLux plate reader during compound treatment.
(qHTS replaces the single test concentration by a dilution series.)
Take `COS(=O)(=O)C(F)(F)F`: the “activity change, negative = cytotoxicity” value was 9.04%.
The same measure, in the same setting: for `O=C(O)C(S)C(S)C(=O)O` (stereo not given) the value was 7.24% [at 35.3 µM].
On to `CCCCCCCCCCCC(=O)OC[C@@H](O)[C@H]1OC[C@H](OCCO)[C@H]1OCCO`, for which the “activity change, negative = cytotoxicity” value was -21.8%.
The same measure, in the same setting: for `Cc1oc(-c2ccccc2)nc1CCOc1cccc2c1ccn2CCC(=O)O` the value was -6.31%; for `CN1C[C@H]2c3ccccc3Oc3ccc(Cl)cc3[C@@H]2C1`, -17.7% [at 35.3 µM]; for `O=S(c1cc(Cl)cc(Cl)c1O)c1cc(Cl)cc(Cl)c1O`, 0.595% [at 35.3 µM].
On the same count and under the same terms, for `COC(=O)c1ccc(I)cc1S(=O)(=O)NC(=O)Nc1nc(C)nc(OC)n1` the value was -4.8%.
On the same count and under the same terms, for `CCCCCCCCCCCCCCCCOS(=O)(=O)O` the value was -24.5% [at 35.3 µM]; for `C[Si](C)(CCCN)O[Si](C)(C)CCCN`, -10.5%; for `CCCCC1=NC2(CCCC2)C(=O)N1Cc1ccc(-c2ccccc2-c2nn[nH]n2)cc1`, 1.19% [at 35.3 µM].
Regarding `CCN(CC)c1ccc2c(-c3ccccc3C(=O)O)c3ccc(=[N+](CC)CC)cc-3oc2c1`, the Potency is 34.7 µM (active).
With `CCCC(=O)Nc1ccc(O)c(C(C)=O)c1`, the “activity change, negative = cytotoxicity” value was 2.28% [at 35.3 µM].
The same measure, in the same setting: the result for `CC(=O)c1cccc([N+](=O)[O-])c1` reads 5.98%.
The same measure, in the same setting: for `O=C(Nc1ccc(S(=O)(=O)N2CCOCC2)cc1)c1cc(Cl)ccc1NS(=O)(=O)c1ccc(Cl)s1` the value was 0.593% [at 35.3 µM].
On to `COc1cc(C(=O)OCCCN2CCCN(CCCOC(=O)c3cc(OC)c(OC)c(OC)c3)CC2)cc(OC)c1OC`, for which the Potency is 5.35 µM (active).
With `COCC(C)OC(C)=O` (stereo not given), the “activity change, negative = cytotoxicity” value was 2.01%.
On the same count and under the same terms, the result for `CCCCCCCCCCCc1ccccc1` reads -1.97%; that for `CCN(CC)CCOC(=O)C(Cc1cccc2ccccc12)CC1CCCO1` (stereo not given), -25.9% [at 35.3 µM].
On to `C=C1C(=C/C=C2\CCC[C@]3(C)[C@@H]([C@H](C)/C=C/[C@@H](O)C4CC4)CC[C@@H]23)C[C@@H](O)C[C@@H]1O`, for which the Potency is 19 µM (active).
`c1cc(CCCc2ccncc2)ccn1`: the “activity change, negative = cytotoxicity” value is -13.3%.
On to `O=C(O)c1ccc(-n2nc(-c3ccccc3O)nc2-c2ccccc2O)cc1`, for which the “activity change, negative = cytotoxicity” value was -4.17% [at 35.3 µM].
Same read-out and setting: the result for `CCN(CC)CCNC(=O)c1cc(Br)c(N)cc1OC` reads 1.62% [at 35.3 µM]; that for `COC(C)OC`, 2.74%; that for `CC(=O)c1ccc2c(c1)N(CCCN(C)C)c1ccccc1S2`, -28.1% [at 35.3 µM].
The same measure, in the same setting: the result for `NCC(=O)O` reads 4.48% [at 15.8 µM]; that for `CCCCc1ncc(/C=C(\Cc2cccs2)C(=O)O)n1Cc1ccc(C(=O)O)cc1`, 0.173% [at 35.3 µM]; that for `c1ccc(CNCCNCc2ccccc2)cc1`, 4.96% [at 35.3 µM].
On the same count and under the same terms, the result for `CCCCCCCC#N` reads -0.304%.
As to `Cc1ccc(C(C)OC(=O)C2(C)CCC(C(=O)O)C2(C)C)cc1` (stereo not given), the “activity change, negative = cytotoxicity” value was 12.6% [at 35.3 µM].
On the same count and under the same terms, the result for `Cc1[nH]c(C)c(Cl)c(=O)c1Cl` reads -23.6% [at 15.8 µM]; that for `CCC(C)c1cc(C(C)(C)C)c(O)c(C(C)(C)C)c1` (stereo not given), -3.29%.
The same measure, in the same setting: the result for `CCN(CC)c1ccc(C(=C2C=CC(=[N+](CC)CC)C=C2)c2cc(S(=O)(=O)O)ccc2S(=O)(=O)[O-])cc1` reads 4.34% [at 35.3 µM]; that for `CCC(C)O` (stereo not given), 11.4%.
On the same count and under the same terms, for `CC(C)OC(=O)C(C)N(C(=O)c1ccccc1)c1ccc(F)c(Cl)c1` (stereo not given) the value was -13.5%.
In the case of `C=CC(=O)OCCOCCOCCOCCOC(=O)C=C`, the Potency was 43.2 µM (active).
For the molecule `C=C(C)C(=O)OCCO`, the “activity change, negative = cytotoxicity” value is -2.75%.
Same read-out and setting: for `COC(C)(C)CCO` the value was 0.428%; for `CCCCCCCN`, -7.2%.
On the same count and under the same terms, the result for `O=[N+]([O-])c1ccc(NCCO)c(OCCO)c1` reads -9.82%.
Same read-out and setting: the result for `Brc1c2ccccc2c(Br)c2ccccc12` reads 0.583% [at 6.97 µM].
